Inconclusive results are not listed. Active and inactive are the calls of the source. The calls were made as follows: active = hit-call score of the fitted dose curve at least 0.9, where 1 is the maximum; inconclusive = response in the unintended direction; inactive = score below 0.9.
Target: human Vitamin D Receptor (VDR), VDR (gene 7421) (UniProt P11473)
Experiment: ATG_VDR_TRANS: Attagene TRANS-FACTORIAL HepG2 Assay for human Vitamin D Receptor (VDR) (AID 2283022)
Procedure, shortened: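 RT-PCR/capillary electrophoresis read-out of reporter mRNA induction in transiently transfected HepG2; 24 h dosing; chimeric NR-Gal4 (TRANS format); gain-of-signal fit against DMSO baseline.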

Sequence of human Vitamin D Receptor (VDR), VDR (gene 7421) (P11473 whole entry, looked up): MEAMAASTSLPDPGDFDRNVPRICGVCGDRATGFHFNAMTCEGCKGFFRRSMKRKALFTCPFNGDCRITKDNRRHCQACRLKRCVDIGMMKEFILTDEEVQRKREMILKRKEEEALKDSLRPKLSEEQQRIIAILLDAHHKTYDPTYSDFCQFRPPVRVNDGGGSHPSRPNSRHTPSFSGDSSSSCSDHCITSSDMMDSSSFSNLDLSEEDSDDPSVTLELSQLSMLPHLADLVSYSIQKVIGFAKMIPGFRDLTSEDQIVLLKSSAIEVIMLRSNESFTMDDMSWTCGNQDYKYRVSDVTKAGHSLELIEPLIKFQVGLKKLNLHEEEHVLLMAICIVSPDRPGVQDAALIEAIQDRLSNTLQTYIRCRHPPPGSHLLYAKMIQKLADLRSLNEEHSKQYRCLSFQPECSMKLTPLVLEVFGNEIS

SMILES | outcome
Cc1cc(=O)[nH]c(=O)[nH]1 | inactive
CCCCOCC(C)O (stereo unspecified) | inactive
Cn1ccnc1 | inactive
C=C(C)C1CC=C(C)C(OC(C)=O)C1 (stereo unspecified) | inactive
O=C(O)c1ccc2c(c1)C(=O)OC2=O | inactive
CCOC(=O)[C@H](O)[C@@H](O)C(=O)OCC | inactive
